Results on 22 compounds are retold here after the supplement of paper PMC7156485.

Holding throughout (conditions): concentration: 10 µM; 24 h
The test system of assay [1] is HCC1569. Nature of the assay: cell number relative to DMSO (% of DMSO); higher = more cells (less growth inhibition / toxicity). The method, boiled down:
(§1)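 After 24 h at 37 °C with compounds at 10 µM, in triplicate, HCC1569 and TDF cells were fixed with 3.7% formaldehyde. Immunostaining used a rabbit anti-H1.0 antibody and an AlexaFluor 647 secondary, with DAPI, and six fields per well were imaged at ×10. H1.0 nuclear intensity or cell number is presented as percent of the plate control, from the median of replicates, with HCC1569 values smoothed for positional effects.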

The test system of assay [2] is TDF. The assay is described as above. The method, boiled down:
as §1

Assay [3] has as its system TDF. Nature of the assay: H1.0 immunofluorescence intensity relative to DMSO (% of DMSO); higher = stronger H1.0 induction, active = 120 or more. The essentials:
as §1

The test system of assay [4] is HCC1569. Nature of the assay: H1.0 immunofluorescence intensity relative to DMSO (% of DMSO); higher = stronger H1.0 induction, active = 140 or more. The method, boiled down:
as §1

Structures are written as SMILES. ± gives the standard deviation of the averaged measurements.
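For H1.0 immunofluorescence intensity relative to DMSO in this document: TDF is a line of transformed human dermal fibroblasts of mesenchymal origin.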
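For cell number relative to DMSO in this document: TDF denotes transformed human dermal fibroblasts of mesenchymal origin.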

Turning to `Nc1nc(=O)c2nc(Br)n(C3OC4COP(=O)([O-])OC4C3O)c2[nH]1.[Na+]` (stereo not drawn) [8-Bromo-cGMP sodium], the cell number in the assay with HCC1569 [1] was found to be 101; with TDF [2] it was 100. Further, the figures for the H1.0 immunofluorescence intensity with TDF [3] and with HCC1569 [4] were 93.4 (inactive) and 92.8 (inactive), respectively.
For `CCCCCCCCCCCCCCCCCCCCC(=O)O` [Heneicosanoic acid], in that order: 102, 95.5, 98.5 (inactive) and 103 (inactive).
As to `CCCCCCCCC=CCCCCCCCCCCCCCC(=O)O` [15(Z)-Tetracosenoic acid], the cell number in the assay with HCC1569 [1] worked out at 103; in the assay with TDF [2], 98.8. Besides, the values for the H1.0 immunofluorescence intensity with TDF [3] and in the assay on HCC1569 [4] were 94.8 (inactive) and 99.1 (inactive), respectively.
Regarding `CN1C(C(=O)Nc2ccccn2)=C(O)c2ccccc2S1(=O)=O` [Piroxicam], the cell number came out at 102 ± 2.1 in the assay on HCC1569 [1] and 107 ± 3.5 in the assay with TDF [2]. In addition, the H1.0 immunofluorescence intensity is 96.9 (inactive) with TDF [3] and 98.2 (inactive) with HCC1569 [4].
Turning to `C[N+](C)(C)CCCCCC[N+](C)(C)C.[Br-].[Br-]` [Hexamethonium bromide], the cell number in the assay on HCC1569 [1] was 104; with TDF [2], 103. Besides, the H1.0 immunofluorescence intensity with TDF [3] is 98.5 (inactive); in the assay on HCC1569 [4], 102 (inactive).
Turning to `CCCCCC(O)C=CC=CC=CC(O)CC=CCCCC(=O)O` [8(S),15(S)-DIHETE all trans], the cell number in the assay with HCC1569 [1] was 103; with TDF [2], 96.5. The results for the H1.0 immunofluorescence intensity with TDF [3] and in the assay with HCC1569 [4] were 92.4 (inactive) and 101 (inactive), respectively.
As for `COC(=O)N=NC=C1C=[N+]([O-])c2ccccc2N1O` [Carbadox], the cell number with HCC1569 [1] is 104; in the assay with TDF [2], 101. For the same compound, the values for the H1.0 immunofluorescence intensity in the assay with TDF [3] and in the assay with HCC1569 [4] were 95.8 (inactive) and 92.8 (inactive), respectively.
On to `CCN(CC)C(=S)SSC(=S)N(CC)CC` [Disulfiram], for which the cell number turned out to be 93.4 ± 1.7 in the assay on HCC1569 [1] and 39 ± 4.7 in the assay on TDF [2]. In addition, the H1.0 immunofluorescence intensity with TDF [3] is 123 (active); in the assay with HCC1569 [4], 116 (inactive).
With `COC12C(COC(N)=O)C3=C(C(=O)C(C)=C(N)C3=O)N1CC1NC12` (stereo not drawn) [Mitomycin C], the values for the cell number in the assay on HCC1569 [1] and in the assay on TDF [2] were 73.2 ± 6 and 47.6 ± 1.8, respectively. The H1.0 immunofluorescence intensity in the assay on TDF [3] is 105 (inactive); with HCC1569 [4] it was 96.2 (inactive).
On to `Cn1c(=O)c2[nH]cnc2n(C)c1=O` [Aminophylline], for which the cell number in the assay with HCC1569 [1] was found to be 103; with TDF [2] it was 115. Moreover, the results for the H1.0 immunofluorescence intensity in the assay on TDF [3] and with HCC1569 [4] were 98.7 (inactive) and 96.4 (inactive), respectively.
Consider `CC(C)c1ccc2c(c1)c(SC(C)(C)C)c(CC(C)(C)C(=O)[O-])n2Cc1ccc(Cl)cc1.[Na+]`, for which the values for the cell number in the assay on HCC1569 [1] and with TDF [2] were 102 and 108, respectively. For the same compound, the H1.0 immunofluorescence intensity with TDF [3] was 91.8 (inactive); in the assay on HCC1569 [4] it was 91.2 (inactive).
Take `CN1C(CC(=O)c2ccccc2)CCCC1CC(O)c1ccccc1` (stereo not drawn) [Lobeline]: the cell number with HCC1569 [1] was determined as 103; in the assay with TDF [2] it was 102. Also, the H1.0 immunofluorescence intensity in the assay with TDF [3] is 94.9 (inactive); in the assay with HCC1569 [4] it was 99.8 (inactive).
For the compound `Nc1ccn(C2OC(CO)C(O)C2(F)F)c(=O)n1` (stereo not drawn) [Gemcitabine], the cell number with HCC1569 [1] is 74.8; in the assay on TDF [2], 42.4. The H1.0 immunofluorescence intensity is 122 (active) in the assay on TDF [3] and 96.6 (inactive) in the assay with HCC1569 [4].
The corresponding values for `Br.Oc1ccc(C2CNCc3sccc32)cc1O` (stereo not drawn) are 100, 96.3, 94.4 (inactive) and 112 (inactive).
Regarding `CC1(C)NC(=O)N(c2ccc([N+](=O)[O-])c(C(F)(F)F)c2)C1=O` [Nilutamide], the values for the cell number with HCC1569 [1] and in the assay with TDF [2] were 101 and 91, respectively. The figures for the H1.0 immunofluorescence intensity in the assay on TDF [3] and in the assay with HCC1569 [4] were 98.9 (inactive) and 100 (inactive), respectively.
For `CC(=O)NCC1CN(c2ccc(N3CCOCC3)c(F)c2)C(=O)O1` (stereo not drawn) [Linezolid], the cell number is 104 with HCC1569 [1] and 99.7 in the assay on TDF [2]. In addition, the H1.0 immunofluorescence intensity in the assay with TDF [3] is 93.4 (inactive); in the assay on HCC1569 [4], 110 (inactive).
Turning to `CCNC(=O)N1CCN(CCCC(c2ccc(F)cc2)c2ccc(F)cc2)CC1.Cl` [Amperozide hydrochloride], the cell number stood at 94.2 in the assay with HCC1569 [1] and 95.8 with TDF [2]. The H1.0 immunofluorescence intensity in the assay with TDF [3] was 97 (inactive); in the assay on HCC1569 [4] it was 99 (inactive).
As for `CC1CCN=C(N)S1.Cl` (racemic), the values for the cell number in the assay with HCC1569 [1] and with TDF [2] were 98.5 and 103, respectively. For the same compound, the H1.0 immunofluorescence intensity in the assay on TDF [3] is 108 (inactive); in the assay on HCC1569 [4], 100 (inactive).
On to `CS(=O)(=O)O.NC(=NC(=O)c1nc(Cl)c(N)nc1N)Nc1ccccc1` [Phenamil methanesulfonate], for which the cell number in the assay with HCC1569 [1] came out at 103; in the assay on TDF [2], 116. Also, the figures for the H1.0 immunofluorescence intensity with TDF [3] and in the assay on HCC1569 [4] were 88.9 (inactive) and 96.1 (inactive), respectively.
Take `CCCCCC=CCC=CCC=CC=CC(O)CCCC(=O)O` (stereo not drawn): the cell number was determined as 97 in the assay on HCC1569 [1] and 103 in the assay with TDF [2]. Moreover, the H1.0 immunofluorescence intensity with TDF [3] is 104 (inactive); with HCC1569 [4] it was 105 (inactive).
The corresponding values for `CCCCCCCCC=CCCCCCCCC(=O)NCCc1ccc(O)c(O)c1` [Oleoyl dopamine] are 98.1, 88.4, 103 (inactive) and 118 (inactive).
The corresponding values for `CCCCCC(O)C=CC=O` (racemic) are 99.2, 109, 93.8 (inactive) and 106 (inactive).
